From article PMC7862700, “An all-to-all approach to the identification of sequence-specific readers for epigenetic DNA modifications on cytosine”

Target: T1, ETS2 (Homo sapiens, UniProt P15036 1-469)
T1 sequence: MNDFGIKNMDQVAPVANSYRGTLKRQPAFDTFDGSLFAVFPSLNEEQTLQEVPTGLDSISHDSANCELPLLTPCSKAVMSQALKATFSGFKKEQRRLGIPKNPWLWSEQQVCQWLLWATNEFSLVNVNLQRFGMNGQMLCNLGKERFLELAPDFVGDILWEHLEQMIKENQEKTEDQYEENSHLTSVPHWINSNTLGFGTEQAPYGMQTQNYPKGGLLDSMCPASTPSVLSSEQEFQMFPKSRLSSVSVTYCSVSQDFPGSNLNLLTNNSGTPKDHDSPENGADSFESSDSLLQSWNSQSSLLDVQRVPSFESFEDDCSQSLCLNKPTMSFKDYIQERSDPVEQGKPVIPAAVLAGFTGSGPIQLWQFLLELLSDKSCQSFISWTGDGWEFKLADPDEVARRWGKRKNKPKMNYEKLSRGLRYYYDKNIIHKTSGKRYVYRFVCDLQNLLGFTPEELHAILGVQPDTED
Assay: DAPPL (digital affinity profiling via proximity ligation, sequencing); 10 mM Tris-HCl pH 7.5, 50 mM NaCl, 1 mM DTT, 4% glycerol, room temperature, 30 min; GST-TFs on glutathione beads, 16-mer random dsDNA library, 0.1% formaldehyde crosslink after washing; high values mean tight binding
Conditions: protein: recombinant; tags: N-terminal GST; dsDNA, one strand shown
Procedure, shortened: (§1)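 Human transcription factors carrying a GST fusion were produced in yeast, bound to glutathione beads, tagged with DNA barcodes and pooled together with a tag-only sample. Each pool was held with 200 nmole of a random double-stranded 16-mer DNA library in Tris/NaCl/DTT/glycerol buffer for 30 min at room temperature, then washed, crosslinked in 0.1% formaldehyde, proximity-ligated with BsaI/T4 ligase (1 h, 37 °C), PCR-amplified and sequenced on an Illumina NextSeq500. Binding signal is the read frequency of each hexamer for a given factor divided by its frequency in the tag-only sample.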

Sequence | binding signal
TCAGCC | 1 fold enrichment (6-mer frequency, TF over GST control)
GATACA | 1.05 fold enrichment (6-mer frequency, TF over GST control)
TGTGAT | 1.09 fold enrichment (6-mer frequency, TF over GST control)
TGGCCA | 1.07 fold enrichment (6-mer frequency, TF over GST control)
ATGCGT | 1.02 fold enrichment (6-mer frequency, TF over GST control)
TTGACG | 1.08 fold enrichment (6-mer frequency, TF over GST control)
TGATTG | 1.01 fold enrichment (6-mer frequency, TF over GST control)
TGTCAA | 1.03 fold enrichment (6-mer frequency, TF over GST control)
GTCGAC | 1.04 fold enrichment (6-mer frequency, TF over GST control)
GCCGCA | 1 fold enrichment (6-mer frequency, TF over GST control)
ATTGAG | 1 fold enrichment (6-mer frequency, TF over GST control)
GACGAC | 1.02 fold enrichment (6-mer frequency, TF over GST control)

Target: T2, SPDEF (Homo sapiens, UniProt O95238 1-335)
T2 sequence: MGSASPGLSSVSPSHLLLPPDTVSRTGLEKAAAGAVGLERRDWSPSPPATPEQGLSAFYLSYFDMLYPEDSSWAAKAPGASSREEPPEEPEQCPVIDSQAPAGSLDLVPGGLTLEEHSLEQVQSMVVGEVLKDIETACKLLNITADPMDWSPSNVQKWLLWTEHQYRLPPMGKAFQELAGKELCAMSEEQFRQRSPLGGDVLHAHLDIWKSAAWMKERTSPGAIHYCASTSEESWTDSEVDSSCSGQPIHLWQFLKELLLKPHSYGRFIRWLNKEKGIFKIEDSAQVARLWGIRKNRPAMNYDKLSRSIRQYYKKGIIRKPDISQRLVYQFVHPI
Assay: as above
Conditions: protein: recombinant; tags: N-terminal GST; dsDNA, one strand shown
Procedure, shortened: as §1

Sequence | binding signal
TCAGCC | 1.03 fold enrichment (6-mer frequency, TF over GST control)
GATACA | 1.24 fold enrichment (6-mer frequency, TF over GST control)
CGCGGC | 1.04 fold enrichment (6-mer frequency, TF over GST control)
TGTGAT | 1.06 fold enrichment (6-mer frequency, TF over GST control)
GCCGTC | 1.03 fold enrichment (6-mer frequency, TF over GST control)
ATGCGT | 1.07 fold enrichment (6-mer frequency, TF over GST control)
CACACC | 1.02 fold enrichment (6-mer frequency, TF over GST control)
GTCGAC | 1.06 fold enrichment (6-mer frequency, TF over GST control)
ACCGTT | 1.01 fold enrichment (6-mer frequency, TF over GST control)
GTTTGT | 1.01 fold enrichment (6-mer frequency, TF over GST control)
CGTACG | 1.02 fold enrichment (6-mer frequency, TF over GST control)
ATTGAG | 1.01 fold enrichment (6-mer frequency, TF over GST control)
GACGAC | 1.04 fold enrichment (6-mer frequency, TF over GST control)

Target: T3, ETV7 (Homo sapiens, UniProt Q9Y603 1-341)
T3 sequence: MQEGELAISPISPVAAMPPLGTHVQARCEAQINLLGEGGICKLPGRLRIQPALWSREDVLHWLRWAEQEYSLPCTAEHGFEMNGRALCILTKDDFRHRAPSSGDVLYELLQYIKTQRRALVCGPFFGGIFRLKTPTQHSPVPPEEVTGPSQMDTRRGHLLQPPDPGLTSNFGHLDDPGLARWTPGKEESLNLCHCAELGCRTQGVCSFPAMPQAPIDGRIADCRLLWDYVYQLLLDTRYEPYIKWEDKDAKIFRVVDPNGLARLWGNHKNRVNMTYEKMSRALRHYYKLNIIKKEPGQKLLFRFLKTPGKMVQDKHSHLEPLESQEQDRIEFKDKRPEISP
Assay: as above
Conditions: protein: recombinant; tags: N-terminal GST; dsDNA, one strand shown
Procedure, shortened: as §1

Sequence | binding signal
CAAAGT | 1 fold enrichment (6-mer frequency, TF over GST control)
CGCGGC | 1.03 fold enrichment (6-mer frequency, TF over GST control)
TGTGAT | 1.05 fold enrichment (6-mer frequency, TF over GST control)
TCGTTA | 1.06 fold enrichment (6-mer frequency, TF over GST control)
GCCGTC | 1.03 fold enrichment (6-mer frequency, TF over GST control)
TGGCCA | 1.09 fold enrichment (6-mer frequency, TF over GST control)
ATGCGT | 1.16 fold enrichment (6-mer frequency, TF over GST control)
AGGCCC | 1.03 fold enrichment (6-mer frequency, TF over GST control)
CACACC | 1.01 fold enrichment (6-mer frequency, TF over GST control)
TTGACG | 1.19 fold enrichment (6-mer frequency, TF over GST control)
TGATTG | 1.05 fold enrichment (6-mer frequency, TF over GST control)
ACCGTT | 1.08 fold enrichment (6-mer frequency, TF over GST control)
CATGGC | 1.07 fold enrichment (6-mer frequency, TF over GST control)
AGTTTT | 1.02 fold enrichment (6-mer frequency, TF over GST control)
GTTTGT | 1.11 fold enrichment (6-mer frequency, TF over GST control)
ACTCGG | 1.06 fold enrichment (6-mer frequency, TF over GST control)
CGGCCC | 1.05 fold enrichment (6-mer frequency, TF over GST control)
CGTACG | 1.06 fold enrichment (6-mer frequency, TF over GST control)
ATTGAG | 1.08 fold enrichment (6-mer frequency, TF over GST control)
